Source: PubChem BioAssay AID1028 (SRMLSC, 2008)
Entries with a potency or affinity are not part of this list.

What follows are compounds tested against diphosphomevalonate decarboxylase (Streptococcus pneumoniae D39) (UniProt Q9FD53) (assay: S. pneumoniae DPM-DC inhibition retest, confirmation, biochemical, cuvette format, coupled NADH fluorescence (AID 1028)). Conditions: purified DPM-DC, rate, at 50 µM, hits give high values;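 active = enzyme inhibitor confirmed by dose series, half-maximal inhibitory concentration at most 40 µM; inactive = the rest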.

inhibition, inactive:
COc1ccc2oc(-c3ccc(N)cc3)nc2c1 7.74%
Cc1ccc(-c2nc3ccccc3o2)cc1F 9.15%
Cc1ccccc1-c1nc2cccc(N)c2o1 -2.22%
COc1ccc2oc(-c3ccc(F)cc3)nc2c1 1.68%
COc1ccc(OC)c(-c2nc3cc(OC)ccc3o2)c1 2.12%
O=C(c1ccccc1-n1sc2ccccc2c1=O)N1CCCCC1 16.1%
Cc1ccc(-c2nc3cc(N)ccc3o2)cc1F 16%
Cc1ccc(C)c(-c2nc3ccccc3o2)c1 -0.27%
Cc1ccccc1-c1nc2cc(N)ccc2o1 6.79%
COc1ccc2nc(-c3cc(OC)c(OC)c(OC)c3)oc2c1 3.99%
O=C(c1ccccc1-n1sc2ccccc2c1=O)N1CCCC1 16.1%
Cc1ccc(C)c(-c2nc3c(N)cccc3o2)c1 6.19%
COc1ccc2nc(-c3ccc(F)cc3)oc2c1 4.34%
Nc1ccc2oc(-c3cccc(Cl)c3)nc2c1 8.07%
Fc1cccc(-c2nc3ccccc3o2)c1 4.51%
COc1ccc2nc(-c3ccc(C)cc3)oc2c1 5.23%
Cc1cccc(-c2nc3ccccc3o2)c1 5.31%
O=C(c1ccccc1-n1sc2ccccc2c1=O)N1CCOCC1 13.7%
COc1ccc(-c2nc3ccccc3o2)cc1 6.86%
COc1ccc2nc(-c3cc(C)ccc3C)oc2c1 1.13%
Cc1ccc(C)c(-c2nc3cc([N+](=O)[O-])ccc3o2)c1 1.75%
COc1ccc2oc(-c3cccc(C)c3)nc2c1 2.37%
COc1ccc2oc(-c3ccc(C)cc3)nc2c1 -3.06%
Nc1ccc2oc(-c3cccc(F)c3)nc2c1 10.4%
